In the supplement of paper PMC10849652:
Targets with a hit are over-represented here; the source holds about 8,800 in all. About 0.5% of all pairs of compound and target were hits. Values without a mark were called inactive.

Compound: Cc1sc2c(c1C)C(c1ccc(Cl)cc1)=N[C@@H](CC(=O)OC(C)(C)C)c1nnc(C)n1-2
Assay: log2 fold change, soluble protein after heating vs DMSO (PISA); higher = thermal stabilisation; K562 lysate, 10 uM; active = over 0.2 and 3.5 SD of the protein, either way, in both replicates (recomputed)
Outline: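 Soluble protein was defined as the supernatant remaining after 21,000xg for 90 min, following pooling of heated aliquots and adjustment to 0.5% NP-40 at 4°C. Before that, crude K562 extract at 1 mg/mL protein in PBS pH 7.4 with 1 mM MgCl2 was treated with 10 μM compound for 30 min and heated for 3 min across 48°C-58°C. Quantification used TMTpro 16plex LC-MS/MS with channel sums equalised, and values are log-two fold changes in thermal stability relative to solvent controls from duplicates.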

Chain of UniProt O60508 (O60508 whole entry, looked up): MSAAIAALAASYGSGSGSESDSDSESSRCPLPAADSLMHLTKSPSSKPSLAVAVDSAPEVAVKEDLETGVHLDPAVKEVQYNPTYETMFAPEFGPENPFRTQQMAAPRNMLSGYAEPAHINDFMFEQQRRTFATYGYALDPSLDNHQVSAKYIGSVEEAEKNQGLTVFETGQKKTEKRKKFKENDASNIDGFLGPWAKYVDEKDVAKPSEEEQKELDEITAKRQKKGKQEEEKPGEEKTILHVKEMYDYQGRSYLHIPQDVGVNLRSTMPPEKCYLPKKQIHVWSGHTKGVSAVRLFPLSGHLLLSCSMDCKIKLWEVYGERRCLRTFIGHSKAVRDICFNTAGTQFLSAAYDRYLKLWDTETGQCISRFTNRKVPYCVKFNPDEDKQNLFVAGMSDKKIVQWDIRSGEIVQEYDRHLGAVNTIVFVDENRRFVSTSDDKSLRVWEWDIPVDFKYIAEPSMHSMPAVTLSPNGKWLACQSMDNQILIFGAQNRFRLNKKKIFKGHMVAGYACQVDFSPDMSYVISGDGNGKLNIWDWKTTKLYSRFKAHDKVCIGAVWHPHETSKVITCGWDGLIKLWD
Chain of UniProt P55212 (P55212 whole entry, looked up): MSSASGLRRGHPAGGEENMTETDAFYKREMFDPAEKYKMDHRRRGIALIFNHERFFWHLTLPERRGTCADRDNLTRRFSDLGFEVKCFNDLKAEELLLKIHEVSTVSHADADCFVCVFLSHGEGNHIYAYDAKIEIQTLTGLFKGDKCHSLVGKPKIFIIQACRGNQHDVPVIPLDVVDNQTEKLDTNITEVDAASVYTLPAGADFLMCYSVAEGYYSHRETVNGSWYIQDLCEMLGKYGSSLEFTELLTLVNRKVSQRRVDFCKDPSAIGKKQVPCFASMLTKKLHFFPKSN
Chain of UniProt P42574 (P42574 whole entry, looked up): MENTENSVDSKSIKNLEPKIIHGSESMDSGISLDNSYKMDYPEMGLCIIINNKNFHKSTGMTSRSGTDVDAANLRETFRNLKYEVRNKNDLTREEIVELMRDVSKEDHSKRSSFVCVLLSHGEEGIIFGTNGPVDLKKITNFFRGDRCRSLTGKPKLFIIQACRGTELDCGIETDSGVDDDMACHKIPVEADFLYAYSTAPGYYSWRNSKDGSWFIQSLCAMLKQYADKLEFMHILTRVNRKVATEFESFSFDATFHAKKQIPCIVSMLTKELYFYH
Chain of UniProt Q9Y487 (Q9Y487 whole entry, looked up): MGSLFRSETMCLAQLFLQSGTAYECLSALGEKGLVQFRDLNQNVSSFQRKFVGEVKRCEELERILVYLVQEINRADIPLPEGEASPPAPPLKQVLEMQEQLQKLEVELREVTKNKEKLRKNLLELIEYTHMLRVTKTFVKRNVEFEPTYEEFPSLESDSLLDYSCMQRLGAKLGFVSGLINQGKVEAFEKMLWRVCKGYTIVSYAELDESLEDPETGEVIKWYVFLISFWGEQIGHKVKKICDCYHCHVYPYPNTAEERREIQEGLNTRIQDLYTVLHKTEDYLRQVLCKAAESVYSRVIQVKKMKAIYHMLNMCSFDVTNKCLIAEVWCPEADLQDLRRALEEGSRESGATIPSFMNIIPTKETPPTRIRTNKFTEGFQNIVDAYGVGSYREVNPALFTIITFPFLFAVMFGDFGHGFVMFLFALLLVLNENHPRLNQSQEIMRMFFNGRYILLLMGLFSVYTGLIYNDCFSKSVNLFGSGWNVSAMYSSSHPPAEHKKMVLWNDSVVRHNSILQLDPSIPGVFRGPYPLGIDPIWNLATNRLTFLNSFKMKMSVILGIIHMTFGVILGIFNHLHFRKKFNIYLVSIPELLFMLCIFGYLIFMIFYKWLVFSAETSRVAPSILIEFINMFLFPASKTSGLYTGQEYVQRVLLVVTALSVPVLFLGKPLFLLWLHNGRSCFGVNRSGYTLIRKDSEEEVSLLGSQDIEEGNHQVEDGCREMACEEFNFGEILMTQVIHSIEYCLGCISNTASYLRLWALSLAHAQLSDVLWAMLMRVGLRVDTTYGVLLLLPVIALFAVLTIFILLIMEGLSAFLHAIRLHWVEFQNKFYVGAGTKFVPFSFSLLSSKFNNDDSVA
Chain of UniProt O15155 (O15155 whole entry, looked up): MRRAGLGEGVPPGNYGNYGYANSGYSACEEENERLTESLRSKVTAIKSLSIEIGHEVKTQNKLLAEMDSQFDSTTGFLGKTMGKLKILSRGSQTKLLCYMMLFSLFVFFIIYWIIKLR
Chain of UniProt Q9Y2V2 (Q9Y2V2 whole entry, looked up): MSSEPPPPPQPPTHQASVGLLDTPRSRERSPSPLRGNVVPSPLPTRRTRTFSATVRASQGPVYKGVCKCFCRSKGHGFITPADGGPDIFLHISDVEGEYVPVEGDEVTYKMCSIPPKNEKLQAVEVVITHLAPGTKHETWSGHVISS
Chain of UniProt Q8N960 (Q8N960 whole entry, looked up): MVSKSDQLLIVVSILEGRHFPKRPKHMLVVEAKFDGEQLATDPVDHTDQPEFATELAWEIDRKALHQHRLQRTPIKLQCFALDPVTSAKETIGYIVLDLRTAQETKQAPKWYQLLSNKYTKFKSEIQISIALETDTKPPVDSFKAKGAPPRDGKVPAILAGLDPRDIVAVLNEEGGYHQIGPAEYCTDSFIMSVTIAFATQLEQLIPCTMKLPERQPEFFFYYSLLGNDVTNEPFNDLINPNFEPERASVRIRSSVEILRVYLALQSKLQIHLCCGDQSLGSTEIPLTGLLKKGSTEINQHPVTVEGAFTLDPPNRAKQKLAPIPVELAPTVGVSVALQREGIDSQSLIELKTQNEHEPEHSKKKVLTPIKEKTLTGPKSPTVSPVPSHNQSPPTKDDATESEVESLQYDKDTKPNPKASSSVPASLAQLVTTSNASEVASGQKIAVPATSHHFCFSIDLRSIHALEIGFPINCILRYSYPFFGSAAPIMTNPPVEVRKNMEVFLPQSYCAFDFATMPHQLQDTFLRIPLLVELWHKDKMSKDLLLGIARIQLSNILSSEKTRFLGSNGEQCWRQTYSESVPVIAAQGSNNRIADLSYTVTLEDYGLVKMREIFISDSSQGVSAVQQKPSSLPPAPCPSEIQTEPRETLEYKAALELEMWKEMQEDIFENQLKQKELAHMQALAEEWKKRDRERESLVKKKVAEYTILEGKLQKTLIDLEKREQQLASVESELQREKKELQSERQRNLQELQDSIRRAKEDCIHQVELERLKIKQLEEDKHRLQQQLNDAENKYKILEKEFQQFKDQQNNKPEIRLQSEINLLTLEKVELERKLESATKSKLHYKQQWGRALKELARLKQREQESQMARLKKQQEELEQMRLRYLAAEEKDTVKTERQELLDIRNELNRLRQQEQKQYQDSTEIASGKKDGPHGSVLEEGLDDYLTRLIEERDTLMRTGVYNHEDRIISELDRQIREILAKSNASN
Chain of UniProt Q9H3K6 (Q9H3K6 whole entry, looked up): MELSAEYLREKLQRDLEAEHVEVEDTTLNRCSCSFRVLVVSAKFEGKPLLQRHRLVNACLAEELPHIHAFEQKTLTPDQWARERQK
Chain of UniProt P30307 (P30307 whole entry, looked up): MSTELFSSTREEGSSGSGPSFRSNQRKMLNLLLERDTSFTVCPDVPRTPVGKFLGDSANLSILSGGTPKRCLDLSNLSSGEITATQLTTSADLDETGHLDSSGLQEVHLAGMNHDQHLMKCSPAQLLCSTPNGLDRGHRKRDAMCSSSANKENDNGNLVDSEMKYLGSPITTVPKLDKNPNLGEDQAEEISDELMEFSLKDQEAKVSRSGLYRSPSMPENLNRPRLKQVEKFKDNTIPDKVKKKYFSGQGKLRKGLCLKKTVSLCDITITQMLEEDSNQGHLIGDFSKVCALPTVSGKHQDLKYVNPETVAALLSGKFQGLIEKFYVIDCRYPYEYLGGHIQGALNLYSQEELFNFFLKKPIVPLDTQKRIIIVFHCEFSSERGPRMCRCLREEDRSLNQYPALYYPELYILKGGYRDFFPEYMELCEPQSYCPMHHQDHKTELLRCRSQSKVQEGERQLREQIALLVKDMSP
Chain of UniProt P06493 (P06493 whole entry, looked up): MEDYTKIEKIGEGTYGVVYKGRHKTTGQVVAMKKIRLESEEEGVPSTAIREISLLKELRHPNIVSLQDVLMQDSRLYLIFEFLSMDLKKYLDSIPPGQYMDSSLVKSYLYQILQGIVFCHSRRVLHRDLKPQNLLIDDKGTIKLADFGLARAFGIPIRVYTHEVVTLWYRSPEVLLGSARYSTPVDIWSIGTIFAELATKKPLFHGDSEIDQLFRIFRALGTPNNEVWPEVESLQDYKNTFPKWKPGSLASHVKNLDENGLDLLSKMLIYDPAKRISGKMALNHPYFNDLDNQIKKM
Chain of UniProt Q96RR4 (Q96RR4 whole entry, looked up): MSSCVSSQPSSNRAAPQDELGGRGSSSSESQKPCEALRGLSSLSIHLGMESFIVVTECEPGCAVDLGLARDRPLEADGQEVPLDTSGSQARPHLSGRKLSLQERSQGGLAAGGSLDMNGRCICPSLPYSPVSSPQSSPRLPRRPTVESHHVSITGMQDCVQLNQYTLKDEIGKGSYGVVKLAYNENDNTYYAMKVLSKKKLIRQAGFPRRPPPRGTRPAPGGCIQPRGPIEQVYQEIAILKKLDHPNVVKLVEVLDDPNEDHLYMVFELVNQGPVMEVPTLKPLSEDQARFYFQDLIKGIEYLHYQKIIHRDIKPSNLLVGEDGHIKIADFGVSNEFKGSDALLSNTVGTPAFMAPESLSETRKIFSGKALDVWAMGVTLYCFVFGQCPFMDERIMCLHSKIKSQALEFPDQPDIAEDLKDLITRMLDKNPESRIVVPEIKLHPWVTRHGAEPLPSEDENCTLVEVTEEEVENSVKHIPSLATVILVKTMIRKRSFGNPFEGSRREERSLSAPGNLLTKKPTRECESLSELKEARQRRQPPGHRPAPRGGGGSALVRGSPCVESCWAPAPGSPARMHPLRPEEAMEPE
Chain of UniProt Q9Y6H1 (Q9Y6H1 whole entry, looked up): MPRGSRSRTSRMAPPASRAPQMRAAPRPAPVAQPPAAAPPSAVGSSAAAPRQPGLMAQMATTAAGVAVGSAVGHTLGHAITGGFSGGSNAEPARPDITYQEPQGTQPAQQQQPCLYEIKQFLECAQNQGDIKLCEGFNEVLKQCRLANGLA

Q: For ATP6V0A2 (UniProt Q9Y487), which log2 fold change is on record?
A: -0.015

Q: Which log2 fold change does the source give for CASP9 (UniProt P55211) here?
A: -0.05

Q: For CCDC25 (UniProt Q86WR0), which log2 fold change is on record?
A: -0.015

Q: How did the log2 fold change turn out when ATP5PF isoform 2 (UniProt P18859) was run?
A: 0.075

Q: How did the log2 fold change turn out when ATG4A (UniProt Q8WYN0) was run?
A: -0.01

Q: CARD9 (UniProt Q9H257) was tested. Which log2 fold change did it give?
A: -0.009

Q: With CAMKK2 (UniProt Q96RR4) as the target, how does the log2 fold change read?
A: 0.051

Q: For CDC25C (UniProt P30307), which log2 fold change is on record?
A: 0.07

Q: How did the log2 fold change turn out when CHCHD2 (UniProt Q9Y6H1) was run?
A: 0.062

Q: For CASP3 (UniProt P42574), which log2 fold change is on record?
A: 0.051

Q: Which log2 fold change does the source give for CDK5 (UniProt Q00535) here?
A: 0.002

Q: With CARS isoform 3 (UniProt P49589) as the target, how does the log2 fold change read?
A: 0.035

Q: Which log2 fold change does the source give for C18orf25 isoform 2 (UniProt Q96B23) here?
A: 0.089

Q: For BRD3 (UniProt Q15059), which log2 fold change is on record?
A: 0.5 (active)

Q: CDK11B (UniProt P21127) was tested. Which log2 fold change did it give?
A: 0.035

Q: How did the log2 fold change turn out when CAPN15 (UniProt O75808) was run?
A: -0.011

Q: For CASP6 (UniProt P55212), which log2 fold change is on record?
A: 0.009

Q: CDK2 (UniProt P24941) was tested. Which log2 fold change did it give?
A: 0.076

Q: Which log2 fold change does the source give for CHAF1A (UniProt Q13111) here?
A: 0.017

Q: Which log2 fold change does the source give for BOLA2 (UniProt Q9H3K6) here?
A: 0.034

Q: How did the log2 fold change turn out when ATG7 (UniProt O95352) was run?
A: -0.014

Q: With BORCS5 (UniProt Q969J3) as the target, how does the log2 fold change read?
A: -0.005

Q: Which log2 fold change does the source give for C19orf54 (UniProt Q5BKX5) here?
A: 0.033

Q: For CAMK1 (UniProt Q14012), which log2 fold change is on record?
A: 0.026

Q: Which log2 fold change does the source give for CCNC (UniProt P24863) here?
A: -0.036

Q: For BMS1 (UniProt Q14692), which log2 fold change is on record?
A: 0.013

Q: BET1 (UniProt O15155) was tested. Which log2 fold change did it give?
A: 0.038

Q: Which log2 fold change does the source give for CHCHD4 isoform 2 (UniProt Q8N4Q1) here?
A: -0.189

Q: How did the log2 fold change turn out when AURKA (UniProt O14965) was run?
A: -0.055

Q: CDK1 (UniProt P06493) was tested. Which log2 fold change did it give?
A: 0.021

Q: Which log2 fold change does the source give for CCNYL1 (UniProt Q8N7R7) here?
A: -0.058

Q: Which log2 fold change does the source give for BRD4 (UniProt O60885) here?
A: 0.415 (active)

Q: With ATG4B (UniProt Q9Y4P1) as the target, how does the log2 fold change read?
A: -0.002

Q: How did the log2 fold change turn out when CCAR2 (UniProt Q8N163) was run?
A: 0.003

Q: CEP120 (UniProt Q8N960) was tested. Which log2 fold change did it give?
A: -0.169

Q: How did the log2 fold change turn out when CDKN2AIP (UniProt Q9NXV6) was run?
A: -0.041

Q: How did the log2 fold change turn out when CDC40 (UniProt O60508) was run?
A: 0.099

Q: AURKAIP1 (UniProt Q9NWT8) was tested. Which log2 fold change did it give?
A: 0.024

Q: With CARHSP1 (UniProt Q9Y2V2) as the target, how does the log2 fold change read?
A: -0.053
